About 79,000 compounds went through this panel and 15% of them were active in at least one assay; those are over-represented in the sample as a whole. Active and inactive are the calls of the source. Cut-off read from the data, not from the text of the source: active = growth inhibition above about 70%; inactive = the rest.
Experiments:
[1] = NCI Yeast Anticancer Drug Screen. Data for the rad52 strain (AID 147);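 note: 0% = growth of vehicle-treated control cultures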; details: S. cerevisiae rad52 mutant growth inhibition, active compounds read high
Procedure, shortened: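 Yeast strain carrying a DNA damage repair alteration was exposed to test compounds. Growth inhibition was measured relative to vehicle-treated controls.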

[2] = NCI Yeast Anticancer Drug Screen. Data for the wt1 strain (AID 149);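 note: 0% = growth of vehicle-treated wt1 cultures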; details: S. cerevisiae wt1 strain (SPY 50644) growth inhibition, active compounds read high
Procedure, shortened: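 The wt1 strain was treated with compounds, and growth was compared with vehicle-treated cultures to give inhibition.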

[3] = NCI Yeast Anticancer Drug Screen. Data for the rad50EPP+ strain (AID 151);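 note: 0% = growth of vehicle-treated control cultures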; details: S. cerevisiae rad50 mutant strain, active compounds read high
Procedure, shortened: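 Yeast strain carrying rad50 alteration (rad50EPP+) exposed to compounds; growth inhibition measured relative to vehicle-treated controls.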

[4] = NCI Yeast Anticancer Drug Screen. Data for the rad50 strain (AID 155);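 note: 0% = growth of vehicle-only cultures of the same strain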; details: S. cerevisiae rad50 strain growth inhibition, active compounds read high
Procedure, shortened: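 Cells are treated with compound, grown, and their growth is then scored against vehicle-only cultures of the same repair-deficient yeast strain.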

[5] = NCI Yeast Anticancer Drug Screen. Data for the mec2-1 strain (AID 157); details: S. cerevisiae mec2-1 strain, active compounds read high
Procedure, shortened: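 mec2-1 yeast strain, carrying an alteration in DNA damage repair or cell cycle control, was exposed to compounds; growth inhibition was measured relative to vehicle-treated controls.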

[6] = NCI Yeast Anticancer Drug Screen. Data for the rad14 strain (AID 159);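 note: 0% = growth of vehicle-treated control cultures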; details: S. cerevisiae rad14 strain growth inhibition, active compounds read high
Procedure, shortened: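 Readout: yeast growth inhibition, referenced to vehicle-only cultures. Strain bears a defined alteration in DNA damage repair.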

[7] = NCI Yeast Anticancer Drug Screen. Data for the sgs1 mgt1 strain (AID 161);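 note: 0% = growth of cultures given vehicle only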; details: S. cerevisiae sgs1 mgt1 strain, active compounds read high
Procedure, shortened: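 Yeast cells carrying a defined DNA-repair defect were exposed to test compounds. Growth inhibition was measured relative to vehicle-treated controls.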

[8] = NCI Yeast Anticancer Drug Screen. Data for the CLN2oe strain (AID 163);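 note: 0% = growth of vehicle-only control cultures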; details: S. cerevisiae CLN2oe strain, active compounds read high
Procedure, shortened: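 Yeast cells carrying a defined cell-cycle control alteration were exposed to test compounds. Growth inhibition was scored against vehicle-treated control cultures.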

[9] = NCI Yeast Anticancer Drug Screen. Data for the cln2 rad14 strain (AID 165);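 note: 0% = growth equal to vehicle treated cultures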; details: S. cerevisiae cln2 rad14 strain, active compounds read high
Procedure, shortened: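 Yeast carrying cln2 and rad14 alterations (cell cycle control and DNA damage repair) were exposed to compounds. Growth inhibition was measured against vehicle-treated controls.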

[10] = NCI Yeast Anticancer Drug Screen. Data for the bub3 strain (AID 167); details: S. cerevisiae bub3 mutant strain, active compounds read high
Procedure, shortened: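 Part of a panel of yeast mutants defective in DNA damage repair or cell cycle regulation. Each strain is grown with compound, and inhibition is calculated relative to solvent-treated cultures.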

[11] = NCI Yeast Anticancer Drug Screen. Data for the wt2 strain (AID 169);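 note: 0% = growth of vehicle-treated yeast cultures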; details: S. cerevisiae wt2 strain growth inhibition, active compounds read high
Procedure, shortened: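 Yeast cells were exposed to test compounds, and growth inhibition was measured relative to vehicle-treated controls.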

[12] = NCI Yeast Anticancer Drug Screen. Data for the mlh1 strain (AID 171);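 note: 0% = growth of vehicle-treated control cultures of the same strain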; details: S. cerevisiae mlh1 strain growth inhibition, active compounds read high
Procedure, shortened: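 Yeast carrying a defined genetic alteration in DNA damage repair or cell cycle control were exposed to test compounds. Growth inhibition was measured relative to vehicle-treated controls.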

[13] = NCI Yeast Anticancer Drug Screen. Data for the sgs1 strain (AID 173);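 note: 0% = growth of vehicle-only control cultures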; details: S. cerevisiae sgs1 mutant, active compounds read high
Procedure, shortened: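 Yeast mutant strains carrying defined defects in DNA damage repair or cell cycle control were exposed to test compounds. Growth inhibition was scored against vehicle-treated controls.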

[14] = NCI Yeast Anticancer Drug Screen. Data for the mlh1 rad18 strain (AID 175); details: S. cerevisiae mlh1 rad18 strain growth inhibition, active compounds read high
Procedure, shortened: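 Growth inhibition of the yeast strain was measured after compound exposure and expressed relative to vehicle-treated controls. The strain carries defined defects in DNA damage repair.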

[15] = NCI Yeast Anticancer Drug Screen. Data for the rad18 strain (AID 177); details: S. cerevisiae rad18 mutant growth inhibition, active compounds read high
Procedure, shortened: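 Yeast carrying a defined DNA damage repair alteration were exposed to compounds. Growth inhibition was expressed relative to vehicle-treated controls.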

[16] = at 5.0 µM (retest, dose inferred, filed as 0.5)
[17] = at 50.0 µM (retest, dose inferred, filed as 5.0)

Measured: growth inhibition

O=[N+]([O-])/C=C/c1ccc2ccccc2c1
active: [1]; at 3.7 µM 72% | [1]; at 11.0 µM 100% | [1]; at 33.0 µM 100% | [1]; at 100.0 µM 99% | [2]; at 11.0 µM 99% | [2]; at 33.0 µM 100% | [2]; at 100.0 µM 100% | [3]; at 3.7 µM 98% | [3]; at 11.0 µM 99% | [3]; at 33.0 µM 99% | [3]; at 100.0 µM 99% | [4]; at 3.7 µM 95% | [4]; at 11.0 µM 100% | [4]; at 33.0 µM 100% | [4]; [17] 90% | [4]; at 50.0 µM 99.1% | [4]; at 100.0 µM 99% | [5]; at 3.7 µM 89% | [5]; at 11.0 µM 100% | [5]; at 33.0 µM 100% | [5]; [17] 96% | [5]; at 50.0 µM 99.2% | [5]; at 100.0 µM 97% | [6]; at 3.7 µM 71% | [6]; at 11.0 µM 99% | [6]; at 33.0 µM 99% | [6]; at 100.0 µM 100% | [7]; [17] 95% | [7]; at 50.0 µM 99.3% | [8]; at 11.0 µM 99% | [8]; at 33.0 µM 99% | [8]; at 100.0 µM 99% | [9]; [16] 98% | [9]; [17] 93% | [9]; at 50.0 µM 98.2% | [10]; [16] 98% | [10]; at 11.0 µM 99% | [10]; at 33.0 µM 99% | [10]; [17] 94% | [10]; at 50.0 µM 98.8% | [10]; at 100.0 µM 99% | [11]; at 11.0 µM 100% | [11]; at 33.0 µM 100% | [11]; at 100.0 µM 99% | [12]; at 11.0 µM 100% | [12]; at 33.0 µM 100% | [12]; at 100.0 µM 100% | [13]; at 3.7 µM 98% | [13]; at 11.0 µM 100% | [13]; at 33.0 µM 100% | [13]; at 100.0 µM 100% | [14]; [17] 93% | [14]; at 50.0 µM 98.8% | [15]; at 11.0 µM 99% | [15]; at 33.0 µM 100% | [15]; at 100.0 µM 99%
inactive: [1]; at 1.2 µM 28% | [2]; at 1.2 µM -1% | [2]; at 3.7 µM 7% | [3]; at 1.2 µM 67% | [4]; at 1.2 µM 33% | [4]; [16] 1% | [5]; at 1.2 µM 2% | [5]; [16] 33% | [6]; at 1.2 µM 11% | [7]; [16] -35% | [8]; at 1.2 µM 4% | [8]; at 3.7 µM 53% | [10]; at 1.2 µM 6% | [10]; at 3.7 µM 61% | [11]; at 1.2 µM -5% | [11]; at 3.7 µM 18% | [12]; at 1.2 µM 1% | [12]; at 3.7 µM 38% | [13]; at 1.2 µM 23% | [14]; [16] -256% | [15]; at 1.2 µM 6% | [15]; at 3.7 µM 48%

CCC(C)COC(=O)c1ccc(N=Cc2ccc(C=Nc3ccc(C(=O)OCC(C)CC)cc3)cc2)cc1 (stereo unspecified)
active: [4]; [16] 96% | [4]; [17] 96% | [7]; [16] 98% | [7]; [17] 98% | [7]; at 50.0 µM 70.3%
inactive: [1]; at 1.2 µM -2% | [1]; at 3.7 µM -3% | [1]; at 11.0 µM 6% | [1]; at 33.0 µM 4% | [1]; at 100.0 µM 13% | [2]; at 1.2 µM -1% | [2]; at 3.7 µM -4% | [2]; at 11.0 µM -2% | [2]; at 33.0 µM -1% | [2]; at 100.0 µM 3% | [3]; at 1.2 µM 5% | [3]; at 3.7 µM 5% | [3]; at 11.0 µM 16% | [3]; at 33.0 µM 32% | [3]; at 100.0 µM 49% | [4]; at 1.2 µM -2% | [4]; at 3.7 µM -9% | [4]; at 11.0 µM -2% | [4]; at 33.0 µM 3% | [4]; at 50.0 µM 28.8% | [4]; at 100.0 µM 21% | [5]; at 1.2 µM -3% | [5]; at 3.7 µM -2% | [5]; [16] 13% | [5]; at 11.0 µM 3% | [5]; at 33.0 µM 4% | [5]; [17] 13% | [5]; at 50.0 µM 49.6% | [5]; at 100.0 µM 8% | [6]; at 1.2 µM -1% | [6]; at 3.7 µM 1% | [6]; at 11.0 µM 4% | [6]; at 33.0 µM 2% | [6]; at 100.0 µM 11% | [8]; at 1.2 µM 0% | [8]; at 3.7 µM 0% | [8]; at 11.0 µM 6% | [8]; at 33.0 µM -1% | [8]; at 100.0 µM 0% | [9]; [16] 12% | [9]; [17] 12% | [9]; at 50.0 µM 41% | [10]; at 1.2 µM 7% | [10]; at 3.7 µM 3% | [10]; [16] 3% | [10]; at 11.0 µM 6% | [10]; at 33.0 µM 10% | [10]; [17] 3% | [10]; at 50.0 µM 62.1% | [10]; at 100.0 µM 10% | [12]; at 1.2 µM 0% | [12]; at 3.7 µM 3% | [12]; at 11.0 µM 2% | [12]; at 33.0 µM 10% | [12]; at 100.0 µM 19% | [13]; at 1.2 µM -2% | [13]; at 3.7 µM -2% | [13]; at 11.0 µM 2% | [13]; at 33.0 µM 7% | [13]; at 100.0 µM 11% | [14]; [16] 50% | [14]; [17] 50% | [14]; at 50.0 µM 57.1% | [15]; at 1.2 µM -1% | [15]; at 3.7 µM -3% | [15]; at 11.0 µM 3% | [15]; at 33.0 µM 13% | [15]; at 100.0 µM 22%
